# Several values for one entry are separate records, joined by “and”; a condition that tells them apart may be missing. Identical values can stand only once. Records with an inconclusive call do not appear. Values without a mark were called inactive. Activity calls are given as the source filed them. Calls follow the shape of the dose curve; as a rule, active = well fitted cell-killing curve with a large enough effect in the repeat runs; inconclusive = weak or mixed curves, or effect the other way; inactive = no such curve, though single readings can be large or run the other way.
# Test: qHTS assay for identifying genotoxic compounds that show differential cytotoxicity against isogenic chicken DT40 cell lines with known DNA damage response pathways - wild type cell line (AID 743012); also: nearly all actives have a fitted effect of over 60% in size
# Conditions: DT40 wild type chicken cells viability, CellTiter-Glo, 40 h; series mostly up to 68.4 µM; activity change, negative = cytotoxicity: at the top concentration
# In short: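 Viability by ATP luminescence (CellTiter-Glo, 30 min RT) after 40 h compound treatment at 37 C/5% CO2, using 300 parental DNA repair-proficient DT40 cells per well.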
# % is scaled to controls: 0 for no effect and ±100 for the full control effect; potency is read from the fitted curve at half-maximal effect.
SMILES,Potency,"activity change, negative = cytotoxicity"
CN(C)CCCN1c2ccccc2Sc2ccccc21,9.02 µM (active),
Cc1nn(C)c(Oc2ccccc2)c1/C=N/OCc1ccc(C(=O)OC(C)(C)C)cc1,0.0022 µM (active),
Nc1c(CC(=O)O)cccc1C(=O)c1ccc(Br)cc1,,3.75%
C=C(C)C(=O)OCC,,12.8% [at 95 µM]
CCCCCCCC/C=C\CCCCCCCC(=O)OCC,,4.8%
CN(Cc1ccc(C(C)(C)C)cc1)Cc1cccc2ccccc12,,-21.4%
COc1ccc(S(=O)(=O)N2C(=O)[C@@](c3ccccc3OC)(N3C[C@H](O)C[C@H]3C(=O)N(C)C)c3cc(Cl)ccc32)c(OC)c1,48.6 µM (active),
COc1cc2c(cc1OC)C(C(C(=O)N(CCc1ccc(OC)c(OC)c1OC)CCc1ccc(OC)c(OC)c1OC)c1ccccc1)=NCC2 (centres undefined),6.68 µM (active),
CCN(CC)CCNC(=O)c1cc(Br)c(N)cc1OC,,11%
CC1OC(=O)C(C)OC1=O (centres undefined),,27.5%
CCCCC/C=C\C/C=C\CCCCCCCC(=O)NC(C)c1ccccc1 (centres undefined),,-0.781%
O=C(O)CC(=O)C(=O)O,,-6.76% [at 95 µM]
OCc1cc(C(O)CNCCCCCCOCCCCc2ccccc2)ccc1O (centres undefined),3.35 µM (active) and 2.37 µM (active),
C=C(C)C(=O)OCCO,,-1.9% [at 95 µM]
CC/C=C\CCOC(=O)CC,,0.976%
COc1cc2nc(N(C)CCCNC(=O)C3CCCO3)nc(N)c2cc1OC (centres undefined),,6.85% [at 31.4 µM]
O=C(O)C1(C(=O)Nc2ccc(Cl)cc2Cl)CC1,61.1 µM (active),
CCCCCCCCCOS(=O)(=O)O,,8.71%
O=C1c2ccccc2S(=O)(=O)N1CCCCN1CCN(c2ncccn2)CC1,,-17.1%
